Only some compounds are listed: those with a hit (about 1.4% of all), similar ones and a draw of the others.
Vif-APOBEC3G blk = qHTS for Inhibitors of Vif-A3G Interactions: qHTS; HeLa A3G-eYFP + Vif (tagged APOBEC3G with the HIV-1 protein that degrades it), YFP fluorescence, overnight; Potency, µM (titrated, usually from 46.1 µM), for inactives: top-dose activity, negative = active, actives largely listed as inhibitors; hit rate 0.076% among 410,000; AID 602310, 2012; also: potency is read from the fitted curve at half-maximal effect; % is scaled to controls: 0 for no effect and ±100 for the full control effect; nearly all actives have a fitted effect of over 60% in size
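HeLa cells stably expressing Vif and C-terminally eYFP-tagged A3G, seeded overnight at 37 deg C, then exposed to compound by pintool overnight at 37 deg C. Rise in yellow fluorescence (Ex 488/Em 500-530, Acumen) marks blocked Vif-driven A3G degradation.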
12-LOX inh = Primary qHTS assay for inhibitors of human arachidonate 12S-lipoxygenase (ALOX12): Round 2 | hit rate 1.1% among 580,000 | Potency, µM (highest dose often 108 µM), inactives show at the top dose activity change, negative = inhibition, hits mostly inhibitors | Polyunsaturated fatty acid lipoxygenase ALOX12 (Homo sapiens), P18054 | purified 12hLO, xylenol orange hydroperoxide absorbance; also: potency is read from the fitted curve at half-maximal effect; % is scaled to controls: 0 for no effect and ±100 for the full control effect
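Purified human 12hLO at 150 nM in 25 mM Hepes, 0.01% Triton X-100, pH 7.0, preincubated 15 min at room temperature with compound. Reaction started with 40 uM arachidonic acid, 30 min at room temperature. Hydroperoxide measured by Fe-xylenol orange, 573/405 nm absorbance ratio.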
S-ASM inh = Inhibitors of Secretory Acid Sphingomyelinase (S-ASM): qHTS; Sphingomyelin phosphodiesterase (Homo sapiens), P17405; placental ASM, HMU-PC fluorogenic substrate, 60 min; Potency, µM (titrated, usually from 57.5 µM), for the others: at the highest dose activity change, negative = inhibition, usual class: inhibitors; hit rate 0.006% among 340,000; also: potency is read from the fitted curve at half-maximal effect
Target sequence (P17405 47-631 limits assumed): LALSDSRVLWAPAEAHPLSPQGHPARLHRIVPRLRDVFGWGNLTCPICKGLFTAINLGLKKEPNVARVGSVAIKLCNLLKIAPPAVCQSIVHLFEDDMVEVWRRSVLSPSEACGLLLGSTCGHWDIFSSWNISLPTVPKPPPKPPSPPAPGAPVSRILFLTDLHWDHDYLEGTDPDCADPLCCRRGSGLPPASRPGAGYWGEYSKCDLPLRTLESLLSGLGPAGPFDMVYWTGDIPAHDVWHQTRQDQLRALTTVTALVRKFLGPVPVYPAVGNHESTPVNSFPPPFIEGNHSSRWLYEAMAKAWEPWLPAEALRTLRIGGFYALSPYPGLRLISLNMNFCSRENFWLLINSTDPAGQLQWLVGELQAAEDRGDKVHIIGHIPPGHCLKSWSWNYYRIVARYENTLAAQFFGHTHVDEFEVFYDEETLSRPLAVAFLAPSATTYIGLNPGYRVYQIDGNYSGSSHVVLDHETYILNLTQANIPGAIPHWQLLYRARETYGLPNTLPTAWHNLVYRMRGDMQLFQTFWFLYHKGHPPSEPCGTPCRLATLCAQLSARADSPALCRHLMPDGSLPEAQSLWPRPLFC
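Steps: dispense placental human ASM, pin compound, wait 10 min at room temperature, add HMU-PC0 substrate at 9 uM final, incubate 60 min at 37 °C, add stop solution raising pH to 10, read fluorescence.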
Vif-A3F inh = qHTS for Inhibitors of Vif-A3F Interactions: qHTS | HeLa A3F-eYFP + Vif (tagged APOBEC3F with the HIV-1 protein that degrades it), YFP fluorescence increase | Potency, µM (top dose mostly 46.1 µM), inactives show top-dose activity, negative = active | hit rate 0.2% among 390,000; also: potency is read from the fitted curve at half-maximal effect; % of control where 0% means no effect; nearly all actives have a fitted effect of over 65% in size
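Fluorescence increase (Ex 488/Em 500-530) after overnight compound treatment at 37 deg C flags inhibition of Vif-driven A3F-eYFP loss in stable HeLa A3F-eYFP/Vif cells seeded overnight beforehand.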
Akt phos inh = HTS Assay for Inhibitors of Akt Phophorylation: Primary Screen. Neuro2A IGF-stimulated pAkt S473 HTRF, 20 min; active compounds read low. activity change, % for hits at 50 µM. hit rate 0.32% among 360,000. AID 651550, 2012; in the data active = activity change below about -80%; inconclusive = mostly about -51% to -80%; also: % is scaled to controls: 0 for no effect and ±100 for the full control effect
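Single-point screen (50 µM final compound) in Neuro2A cells stimulated 20 min with 6 nM IGF at 37 deg C. After lysis, Ser473-phosphorylated Akt read by HTRF (ex 330 nm, em 615/665 nm) as the 665/615 ratio.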
PTAP TSG101 blk = qHTS Assay for Iinhibitors of HIV-1 Budding by Blocking the Interaction of PTAP/TSG101; Potency, µM (series often up to 115 µM), inactives show at the highest dose activity change, negative = inhibition, most hits filed as inhibitors; Tumor susceptibility gene 101 protein (Homo sapiens), Q99816; AID 493005, 2010; 340,000 tested, under 10 active; Fluorescence polarization, FITC-PTAP peptide / Tsg101 binding; active = well fitted inhibition curve with a large enough effect in the main read-out, with a control signal flat, not every such curve was filed as active; inconclusive = small, poorly fitted or top-dose-only effect, or effect the other way, or a change in a side signal; inactive = no such curve, though single readings can be large or run the other way; also: potency is read from the fitted curve at half-maximal effect; % of control where 0% means no effect
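Compounds were pin-transferred onto Tsg101 binding domain (10 uM final) in HEPES pH 7.5 buffer, then FITC-PTAP peptide was added at 50 nM final. After 20 min at RT, polarization reported peptide displacement across a qHTS concentration series.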
Starred values were filed as active, the others as inactive; i = inactive; u = inconclusive; x = not tested or not shown; [ ] = remark or other dose. Unless noted, calls follow the shape of the dose curve; as a rule, active = well fitted curve in the direction sought with a large enough effect; inconclusive = small, poorly fitted or top-dose-only effect, or another doubt; inactive = no such curve, though single readings can be large; an effect the other way counts as inactive or inconclusive.

SMILES | Vif-APOBEC3G blk | 12-LOX inh | S-ASM inh | Vif-A3F inh | Akt phos inh | PTAP TSG101 blk
CN(C)c1ccc(C(=O)Nc2nc3c(s2)CCCC3)cc1 | 3% | u | 8% | 1% | i | 1%
O=C(c1ccc(NS(=O)(=O)c2ccccc2)cc1)N1CCCC1 | 0% | -4% | -1% | -4% | -118%* | -2%
CCc1ccc(C(=O)C2CC(=O)Nc3c2c(C)nn3-c2ccc(C)c(Cl)c2)s1 (stereo unspecified) | x | 6% | x | x | x | x
Nc1nc(=S)c2ncn(C3CCCCC3)c2[nH]1 | -3% | 50µM* | 1% | 4% | i | 0%
Cc1ccc(NC(=O)c2ccc(Br)cc2)c(C(=O)c2ccccc2)c1 | -24% | 0% | x | -5% | x | x
O=C(Nc1ccc(N2CCCC2)cc1)c1cccc(-c2cc3ccccc3oc2=O)c1 | -2% | 11µM* | -5% | 4% | i | 0%
C=CCNc1nc(NCc2ccc(NC(C)=O)cc2)c2sc(-c3ccccc3)cc2n1 | -25% | u | x | x | i | x
O=C(CC1CCCCC1)N1CCC2(CC1)NC(=O)N(c1ccccc1)N2 | x | 7.1µM* | x | x | x | x
Cc1ccc2cccc(NC(=O)c3ccc(-c4ccc(Br)cc4)o3)c2n1 | 2% | -4% | x | 1% | x | x
CCOc1ccc(N2CC(C(=O)Nc3ccc(C)cn3)CC2=O)cc1 (stereo unspecified) | x | -1% | x | x | x | x
O=S(c1ccccc1)C(c1ccccc1)c1ccccc1 (stereo unspecified) | -3% | 32µM* | 0% | 6% | i | 0%
CC(C[N+](C)(C)C)OC(=O)c1ccc2c(c1)OCO2 (stereo unspecified) | x | 25µM* | x | x | x | x
CCN(CC)c1ccc(/C=C2/SC(=O)N(C(C)C)C2=O)o1 | u | 45µM* | -4% | u | i | u
Cc1nc2cc(NC(=O)CC3(C(=O)O)CCCCC3)ccc2o1 | x | -4% | x | x | x | x
O=S1(=O)CCN(Cc2cn(C[C@H]3C[C@@H](NCc4ccc(F)cc4)[C@H](O)[C@@H]3O)nn2)CC1 | x | 13µM* | x | x | x | x
COc1cccc(C2=CC(c3ccccc3)n3nnnc3N2)c1 (stereo unspecified) | u | -9% | 31% | -1% | i | -1%
CCC(=O)N1CCCC1Cc1ccccc1 (stereo unspecified) | x | 16% | x | x | x | x
CN(C)S(=O)(=O)c1cccc(NC(=O)c2cccc(Oc3ccccc3)c2)c1 | x | 4% | x | x | x | x
CCCCN(CCCC)CCNC(=O)C1=C(C)C(=O)OC12CCN(C(C)=O)CC2 | x | 0% | x | x | x | x
O=S(=O)(NC[C@H]1O[C@@H](CO)[C@@H](O)[C@H]1N1CCCC1)c1cccs1 | x | 16µM* | x | x | x | x
S=C(NCc1ccccc1)NCc1ccc(CNC(=S)NCc2ccccc2)cc1 | 0% | 25µM* | -7% | -7% | i | -4%
Cc1cccc(C)c1NC(=O)CN(C)C(=O)CCc1nc2sc3c(c2c(=O)[nH]1)CCCC3 | 0% | 107% | 2% | -8% | i | -4%
O=C1CC(c2ccc(O)cc2)Oc2cc(O)cc(O)c21 (stereo unspecified) | -6% | u | -3% | -3% | i | -3%
COc1ccc(/C=C2/CCCC(CN(C)C)C2=O)cc1 (stereo unspecified) | u | u | -3% | u | i | 1%
CCC(=O)c1sc(Nc2ccc(Cl)cc2C)nc1N | x | -20% | x | x | x | x
COc1ccc(NC(=O)c2cc(-c3ccco3)nc3ccccc23)cc1 | 0% | u | -3% | 3% | i | 0%
O=C1c2cc(Cl)ccc2-c2c(O)cc(Cl)cc21 | u | 35µM* | -5% | u | i | -2%
CCNc1c(NC(=O)c2ccc(OC)c(Br)c2)c(=O)oc2ccccc12 | x | -6% | x | x | x | x
